# KB-V1 MDR tox: KB-V1 MDR subline cytotoxicity; KB-V1 MDR cells viability, CellTiter-Glo, 72 h; 3.4% of 400,000 active; Potency, µM (series often up to 46.1 µM), hits mostly cytotoxic; further: on the % scale 0 is the no-effect control and ±100 the full control effect; nearly all actives have a fitted effect of over 60% in size
#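 Luminescent ATP read-out (CellTiter-Glo, 10 min) measures survival of drug-selected KB-V1 MDR cells after 72 h, 37 degrees C compound exposure. Medium: phenol-red-free DMEM, 10% FBS. Values from fitted concentration-response curves.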
# ELG1 repair inh: ELG1-dependent DNA repair inhibition | AID 504467 | Potency, µM (series often up to 46.1 µM), inactives show at the top dose activity change, negative = inhibition, actives largely listed as inhibitors | 2.3% of 330,000 active | HEK293T ELG1-luciferase reporter, luminescence, 16 h; DNA damage induced by 5-fluorouridine; further: on the % scale 0 is the no-effect control and ±100 the full control effect; nearly all actives have a fitted effect of over 55% in size
#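 HEK293T cells expressing luciferase-tagged ELG1 (2,000/well) received 5-Fluorouridine plus compound or DMSO for 16 hr at 37 °C. Luciferase was read by ONE-Glo luminescence after 30 min at room temperature.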
# KB-3-1 cytotox: kills parental KB-3-1 adenocarcinoma cells. KB-3-1 viability, CellTiter-Glo ATP luminescence, 72 h. Potency, µM (titrated, usually from 46.1 µM), actives largely listed as cytotoxic. 1.4% of 400,000 active; further: on the % scale 0 is the no-effect control and ±100 the full control effect; nearly all actives have a fitted effect of over 60% in size
#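 Cells are dispensed, compounds pinned in, plates held at 37 °C for 72 h, then CellTiter-Glo is added and luminescence read after 10 minutes. Cell line: parental KB-3-1 in phenol-red-free DMEM, 10% FBS.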
# MCF10A rereplic: induces DNA re-replication in MCF 10a normal breast cells; MCF 10A DNA re-replication, Hoechst nuclear intensity, 48 h; Potency, µM (series often up to 46.1 µM), for inactives: at the top dose activity, positive = re-replication, hits mostly activators; 2.9% of 350,000 active; further: % of control where 0% means no effect; nearly all actives have a fitted effect of over 50% in size
# SW480 rerep: induces DNA re-replication in SW480 colon adenocarcinoma cells; 1.8% of 340,000 active; SW480 DNA re-replication, Hoechst DNA content imaging, 48 h; Potency, µM (highest dose often 46.1 µM), for inactives: at the top dose re-replication activation, usual class: activators; AID 624297; further: % of control where 0% means no effect; nearly all actives have a fitted effect of over 55% in size
#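 Image-based DNA-content assay: after two days of treatment, nuclei were labelled with the DNA dye Hoechst and imaged, and hits were compounds raising the count of nuclei showing high fluorescence intensity.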
# Numbers without * were called inactive; i = inactive; ? = inconclusive; · = no result given; ! = repeats disagree; [ ] = dose if it differs, or a comment. In the library only some 8.2% were active in any assay of this set; here they are far more common. The call rests on the fitted dose curve; in most records, active means well fitted curve in the direction sought with a large enough effect; inconclusive means small, poorly fitted or top-dose-only effect, or another doubt; inactive means no such curve, though single readings can be large; an effect the other way counts as inactive or inconclusive. Potency means the concentration at half of the fitted maximal effect.
SMILES,KB-V1 MDR tox,ELG1 repair inh,KB-3-1 cytotox,MCF10A rereplic,SW480 rerep
CCOc1ccc(-n2c(C)nnc2SCC(=O)N(CC)CC)cc1,16.4µM*,0.3%,i,13.9%,-7.7%
NS(=O)(=O)c1ccc(CCNC(=O)C2CCN(S(=O)(=O)c3cnc[nH]3)CC2)cc1,i,?,i,20.6µM*,?
CCSc1nnc(-c2cccc(S(=O)(=O)N(CC)CC)c2)n1Cc1ccccc1,?,23.1µM*,i,?,5.4%
CCOC(=O)c1cc2c(nc1C)-c1cc(Cl)cc(Cl)c1OC2O (stereo unspecified),i,?,i,18.4µM*,?
O=C(NC(NCC1CCCO1)C(Cl)(Cl)Cl)c1cccc2ccccc12 (stereo unspecified),?,-10.1%,i,12.3%,?
Cc1ccc(C(=O)c2oc3nc(C)cc(C)c3c2N)cc1,?,13.5%,i,9.2µM*,?
COc1ccc(NC(=O)CCCCCN2C(=O)CCC2=O)cc1Cl,?,0.0%,i,6.8%,-2.3%
CCC(CC)C(=O)N(C)c1c(C)nc2c(OCc3ccc(Cl)cc3Cl)cccn12,?,·,i,·,·
Cc1ccccc1-c1ccc(C(=O)NCc2ccccc2)o1,i,?,i,9.4%,-10.4%
CC(=O)N(Cc1ccc(F)cc1)C1=C(NCCc2ccccc2)C(=O)c2ccccc2C1=O,?,?,8.2µM*,?,6.31µM*
CCOC(=O)c1cc(NC(=O)c2ccc(Cl)cc2)c(=O)n2c1oc1ccccc12,i,·,i,·,·
COc1cc(C2CC(=O)Nc3cc4c(cc32)OCCO4)cc(OC)c1O (stereo unspecified),i,·,i,·,·
COc1cccc(C(C)(O)c2nc(-c3cc(F)cc(F)c3)cs2)c1 (stereo unspecified),i,·,i,·,·
COc1ccc(C2(SCC(N)C(=O)O)c3ccccc3-c3ccccc32)cc1 (stereo unspecified),i,·,i,1.1%,-0.5%
O=C1C(Cl)=C(Nc2ccccc2)C(=O)c2ccccc21,?,?,?,4.11µM*,?
CCc1nc2c(OCc3ccccc3C)cccn2c1N(C)C(=O)c1ccc(C)cc1,i,·,i,·,·
COc1ccc(C(=O)NCCc2nnc3ccc(SCC(=O)Nc4ccccc4)nn23)cc1,·,?,·,4.2%,14.7%
CCc1nc2ccc(C(=O)NCCc3ccccn3)cn2c1N(CCC(C)C)CCN(C)C,i,·,i,·,·
O=C(C1CCN(Cc2ccc(Cl)cc2)CC1)N1CCN(C(c2ccccc2)c2ccccc2)CC1,?,-10.1%,20.6µM*,?,?
COc1cccc(-c2cc(C(F)(F)F)nc(N3CCCCC3)n2)c1,i,-2.0%,i,16.4µM*,-8.5%
COC(=O)[C@@]1(Cc2ccc(F)cc2)[C@H]2c3cc(C(=O)N4CCCC4)n(CCCNc4ncc(C(F)(F)F)cc4Cl)c3C[C@H]2CN1C(=O)c1ccccc1,i,?,i,5.8µM*,?
O=C(NC1CCCCC1)c1cccs1,i,?,i,-3.7%,-4.4%
COc1ccc2ccccc2c1C1NC(=O)c2ccccc2N1 (stereo unspecified),5.8µM*,·,2.31µM*,5.17µM*,8.2µM*
FC(F)Oc1ccc(NC(=S)NCc2ccccc2)cc1Cl,?,0.0%,?,15.2%,?
O=C(N/N=C/C1CC2CCC1C2)c1ccc2c(c1)OCO2 (stereo unspecified),?,?,i,-0.3%,-2.1%
SMILES,KB-V1 MDR tox,ELG1 repair inh,KB-3-1 cytotox,MCF10A rereplic,SW480 rerep
O=C(Nc1ccccc1)[C@@H]1CC=C[C@@H]2CCN(C3CCCCC3)C(=O)[C@@H]21,?,·,i,-7.2%,14.8%
COc1ccc(NC(=O)CN(C)CC(=O)Nc2sc3c(c2C(N)=O)CCC3)cc1,?,20.6µM*,i,7.8%,-0.4%
Nc1nc2ccc(Cl)cc2[nH]1,i,·,i,-1.1%,-0.3%
OCCN1CCN(Cc2cc(Cl)c3cccnc3c2O)CC1,5.8µM*,-17.0%,?,?,3.26µM*
O=C(Cc1ccc(F)cc1)OCC(=O)N1CCN(S(=O)(=O)c2ccc(Cl)cc2)CC1,i,-9.9%,i,2.8%,-1.2%
O=C(C1CCC(Cn2c(=S)[nH]c3ccccc3c2=O)CC1)N1CCN(c2ccccn2)CC1 (stereo unspecified),?,5.17µM*,?,-5.3%,-7.3%
CCOC(=O)Cn1cc(/C=C/[N+](=O)[O-])c2ccccc21,?,-4.9%,i,?,20.6µM*
O=C(NCc1ccco1)c1cc(C(=O)C2CCCCC2)c[nH]1,10.3µM*,?,i,18.9%,-0.6%
CCOC(=O)c1cccc(NC(=O)c2ccc3c(c2)nnn3C2CCCC2)c1,i,·,i,·,·
O=C(CCl)Nc1ccc(S(=O)(=O)NC2=NCCCCC2)cc1,16.4µM*,?,14.6µM*,20.6µM*,?
O=C(CSc1nnc(CNc2ccc(Cl)cc2)n1Cc1ccccc1)NCc1ccco1,i,4.9%,i,9.8%,-10.2%
COc1ccc(N2CCN(CC(=O)c3ccccc3)CC2)cc1,i,3.1%,i,5.9%,1.6%
COC(=O)C1(c2ccccc2)NC(c2cccs2)C2C(=O)N(c3ccccc3)C(=O)C21 (stereo unspecified),23.1µM*,·,?,18.5%,50.5%
O=C(NCCc1ccc(Cl)cc1)C1CC(=O)N(C2CCCC2)C1 (stereo unspecified),i,6.0%,i,7.1%,-2.5%
C/C(=N\NC(=O)c1ccc(CN(C)S(=O)(=O)c2ccc(C)cc2)cc1)c1ccc(OC(F)F)cc1,2.59µM*,?,10.3µM*,?,-16.4%
O=C(NC1CCCC1)C1CC(O)CN1C(=O)Nc1ccccc1 (stereo unspecified),i,8.7%,i,0.5%,-5.3%
C/C=C(/C)C(=O)O[C@@H]1c2cc3c(c(OC)c2-c2c(cc(OC)c(OC)c2OC)[C@@H](OC(C)=O)[C@@H](C)[C@H]1C)OCO3,i,-6.8%,i,24.0%,2.9%[9.22 µM]
O=C1C(Br)=C(c2ccccc2)C(c2ccccc2)=C1c1ccccc1,?,·,6.51µM*,3.66µM*,2.91µM*
Clc1ccccc1Nc1nnc(-c2ccncc2)s1,9.2µM*,?,?,-7.0%,-7.2%
CCOc1ccc2nc(Cl)c(C3CC(c4ccco4)=NN3S(C)(=O)=O)cc2c1 (stereo unspecified),?,?,i,6.5%,0.3%
Cc1cccn2c(=O)c(/C=C(\C#N)C(=O)NC3CCS(=O)(=O)C3)c(N3CCC(C)CC3)nc12 (stereo unspecified),i,-19.9%,i,5.8µM*,8.2µM*
CCCOC(=O)c1ccc2c(c1)C(=O)N(c1ccccc1)C2=O,i,9.5%,i,?,16.4µM*

# Screens (PubChem)
